In ChEMBL document CHEMBL3988442, “University of Dundee, Small-Polar-MMV Screening Library” (2021):

Biological target: Shiga toxin 2 (Escherichia coli O157:H7) (UniProt P09385+P09386)
Experiment: E. coli 0.157:H7 Shiga Toxin SOP - stx2 screening assay
Format: functional
Set-up: scale not given: direction of the effect not stated beside the values
Conditions: 30 µM

SMILES | Percent Effect
CCc1ccc(CNC(=O)NC(C)CN2CCOCC2)s1 (stereo not given) | -4.66%
O=C(c1ccccn1)N1Cc2nccn2CC(COc2cccnc2)C1 (stereo not given) | -14.8%
O=C(NCc1ccccn1)[C@H]1COC[C@H]2CN(Cc3ccoc3)C[C@H]21 | -0.902%
O=C(c1coc(COc2cccc(F)c2)n1)N1CC[C@H](O)[C@@H](O)C1 | 11.7%
Cc1nc(CN2CCOC(CN(C)c3cccnn3)C2)cs1 (stereo not given) | 7.32%
CCOc1cc(C(=O)N2CCCC(c3noc(C)n3)C2)ccn1 (stereo not given) | 28.1%
O=C(CSC1CCc2ccccc2NC1=O)NCCc1ccco1 (stereo not given) | -9.27%
COCCC(=O)N1CCC2(CN(Cc3ccc(OC)c(F)c3)C2)C1 | -4.43%
Cc1ccccc1-c1cncc(C2CCN(C)CC2)n1 | -4.06%
CCSCCNC(=O)C(c1cccc(C)c1)N(C)C (stereo not given) | -22.9%
CCc1nc(CC(=O)N2CCOCC2c2ncon2)cs1 (stereo not given) | 11.7%
CN(CCC(F)(F)F)C(=O)[C@H]1CSCN1C(=O)OC(C)(C)C | -17.7%
CC(=O)Nc1nc(C(=O)NCc2ccc(N3CCCCCC3)nc2)cs1 | -131%
CCC(C)c1noc(C2CCN(C(=O)c3cccnc3)CC2)n1 (stereo not given) | -27.8%
CN(CCC#N)C(=O)CN1CCCC1c1ccsc1 (stereo not given) | 22%
COc1ccc(CN(C)CC2CCCN2c2cccnn2)cc1F (stereo not given) | 3.14%
c1ccc(Oc2cc(CNCC3CNc4ccnn4C3)ccn2)cc1 (stereo not given) | -36.5%
CN1CCN(CC2CC2)C(=O)c2cnc(N3CC[C@@H](O)C3)nc21 | -9.73%
O=C1CC(c2ccncc2)c2c(c(C(=O)O)cn2-c2ccc(F)cc2)N1 (stereo not given) | -17.3%
CC(C)(C)n1ncc2c1CCCC2NCc1cccc2c1OCO2 (stereo not given) | -1.18%

SMILES | Percent Effect
CC(NC(=O)N1CCC(OCc2ccccc2)CC1)c1nncn1C (stereo not given) | 3.46%
CN(C)Cc1ccc(C2CCCCN2C(=O)c2cccc(CO)n2)cc1 (stereo not given) | 0.431%
Cc1ccccc1CS(=O)(=O)CC(=O)NCc1ccccc1F | 10.5%
CCS(=O)(=O)CCN1CCC(N(C)Cc2noc(C(C)C)n2)C1 (stereo not given) | -10.7%
Cc1cccc(C(=O)N(C)Cc2cc(Br)cs2)n1 | -8.77%
CS(=O)(=O)N1CCC2(CC1)CC(CC(=O)N1CCCC1)c1ccccc12 (stereo not given) | 8.75%
Cn1cnc2c1C(COCC1CCOCC1)CN(C1CCOCC1)C2 (stereo not given) | -20.2%
CC(C)c1n[nH]c(C2CN(C(=O)CCn3ccccc3=O)CCO2)n1 (stereo not given) | 10.2%
Cc1ccn(-c2ccccc2NCc2ccccn2)n1 | 4.81%
Cc1ccoc1-c1nnc(CN2CCCC(Cn3cncn3)C2)o1 (stereo not given) | -16.9%
Cc1ccc(C(=O)N2CCn3cc(CN(C)Cc4ccco4)nc3C2)o1 | -35.1%
Cc1nn(-c2ccccc2)nc1C(=O)N1CCCC1c1cnn(C)c1 (stereo not given) | 18.4%
COCC1CN(C(=O)CNC(C)=O)Cc2ncnn2C1 (stereo not given) | -26.6%
O=C(CCOc1ccc(Cl)cc1)N1CCN(c2cnccn2)CC1 | -12.7%
COc1ncccc1CNc1cc(N2CCCC2CO)ncn1 (stereo not given) | -26.2%
CN(C)c1cncc(C2CCN(C(=O)CO)CC2)n1 | 7.95%
CCc1ccc(C(=O)N2CCCC(c3noc(CC)n3)C2)o1 (stereo not given) | 10.6%
CC(C)CC(=O)N1C[C@@H]2CCN(c3ncccn3)C[C@@H]2C1 | -21.6%
Cc1ccc(-n2nnc(CC(=O)N3CCSCC3)c2C)cc1 | -35.4%
CCCc1n[nH]c(C2CN(CCCS(C)(=O)=O)CCO2)n1 (stereo not given) | -21.5%
